# The list is not random: actives were taken first. Their share in the collection is about 3.4%.
# LYP act: activators of human LYP (PTPN22) phosphatase. recombinant LYP, DiFMUP fluorescence; 0 = plate median, 100 = signal doubled. activation, % at 2 µM. 0.11% of 96,000 active;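 active = activation at 2 µM above a set limit, the mean plus 5 SD, cut at about 37% in these data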
# ERa coact inh: blocks coactivator binding to human estrogen receptor alpha; P03372; AID 629; 1.7% of 86,000 active; inhibition, % at 25.6 µM; TR-FRET ER-alpha LBD / SRC-1 peptide, estradiol-bound; in the data active = inhibition above about 50%;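 note: 0% = receptor plus peptide control and 100% = peptide only without receptor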
# ERa coact pot: enhances coactivator binding to human estrogen receptor alpha; P03372; TR-FRET ERalpha-LBD/SRC-Cy5 coactivator binding, 2 h; 100 = basal binding, no effect; coactivator binding (% of control), % at 25.6 µM; 1.3% of 86,000 active; in the data active = activity above about 200%;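 note: binding measured in presence of low estradiol as agonist stimulus; 0% = peptide alone without receptor and 100% = receptor with peptide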
# LYP inh 2: blocks human PTPN22 phosphatase activity; inhibition, % at 2 µM; 0.21% of 96,000 active; Q9Y2R2; recombinant LYP catalytic domain, DiFMUP fluorescence; AID 640;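 active = inhibition at 2 µM at or above a set limit, the screen mean plus 3 SD, cut at about 24% in these data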;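 note: 0% = DMSO with enzyme and 100% = enzyme fully blocked by orthovanadate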
# FAK blocker: blocks human focal adhesion kinase activity. Q05397. biochemical FAK kinase activity assay. inhibition, %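 (tested at 7 µM)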. 0.84% of 97,000 active; in the data active = inhibition above about 19%;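 note: 0% = DMSO and 100% = reference compound high control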
# ERb coact inh: ER-beta (human) coactivator binding inhibition; inhibition, % at 25.6 µM; Q92731; TR-FRET ER-beta LBD / SRC1-Cy5 peptide binding; receptor agonist-loaded with 1 µM estradiol; AID 633; 1.3% of 86,000 active;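 active = compounds whose percent inhibition of the receptor-coactivator binding signal exceeds about 50% in the single-dose screen, limit read from the data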;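 note: 0% = receptor plus peptide wells without compound and 100% = peptide-only wells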
# Target sequence (Q92731 whole entry, looked up, the tested form may be a part): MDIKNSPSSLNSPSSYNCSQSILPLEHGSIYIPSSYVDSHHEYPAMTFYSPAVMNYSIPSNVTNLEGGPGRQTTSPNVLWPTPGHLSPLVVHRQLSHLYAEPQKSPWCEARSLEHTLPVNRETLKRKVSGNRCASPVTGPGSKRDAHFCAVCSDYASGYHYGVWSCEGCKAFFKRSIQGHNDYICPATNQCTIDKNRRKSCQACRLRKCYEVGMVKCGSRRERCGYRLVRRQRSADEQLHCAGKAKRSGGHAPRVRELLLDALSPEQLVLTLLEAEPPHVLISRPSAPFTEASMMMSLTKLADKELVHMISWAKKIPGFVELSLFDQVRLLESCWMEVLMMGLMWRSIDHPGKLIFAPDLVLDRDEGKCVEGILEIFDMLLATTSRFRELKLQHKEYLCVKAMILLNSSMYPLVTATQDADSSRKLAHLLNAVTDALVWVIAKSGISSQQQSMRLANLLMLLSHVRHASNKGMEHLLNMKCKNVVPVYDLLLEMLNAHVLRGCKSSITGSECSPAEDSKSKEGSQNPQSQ
# Numbers without * were called inactive; / = no result given; [ ] = remark or other dose.
SMILES,LYP act,ERa coact inh,ERa coact pot,LYP inh 2,FAK blocker,ERb coact inh
CCC(Sc1ncnc2sc(C)c(C)c12)C(=O)OC (configuration not stated),2,63*[fluorescence artefact?],42,0,1,61*
C=CCn1c(=O)/c(=C/c2ccc(C)o2)s/c1=C(/C#N)C(=O)c1ccccc1,-3,12,85,0,-5,25
COC(=O)Cn1c(=NC(=O)C2CC2)sc2c(C)cc(C)cc21,-10,55*[fluorescence artefact?],134,7,-5,-6
CS(=O)(=O)N(CC(=O)N1CCc2ccccc2C1)Cc1ccccc1,-2,9,99,1,1,0
Clc1ccc(-c2nn3c(-c4ccccc4)nnc3s2)cc1,/,40,130,/,/,38
CC1(C)CC(=O)c2cnc(NCC3CCCO3)nc2C1 (configuration not stated),-12,55*,106,14,4,24
Cc1c(N2C(=O)CS/C2=N\N=C\c2ccc(Br)cc2)c(=O)n(-c2ccccc2)n1C,-7,/,/,10,5,/
CCN1CCC(C(N)=O)CC1,10,3,105,-10,1,51*
C=CCn1c(SCC(=O)Nc2ccc(C(=O)OC(C)C)cc2)nnc1-c1cccs1,/,-68,825*[fluorescence artefact?],/,/,-18
CCCn1c(SCC(=O)N2CCN(S(=O)(=O)c3ccc(Cl)cc3)CC2)n[nH]c1=O,-1,2,106,-1,-5,0
O=c1[nH]c(=O)n(Cc2ccco2)c2c1C(C(F)(F)F)(C(F)(F)F)N=C(Cc1ccccc1)N2,-5,10,79,6,1,2
CCOCC(=O)Nc1nc2ccc(OCC)cc2s1,5,1,81,-1,5,-11
COc1cc(CNC2CCCC2)cc(Cl)c1OCc1ccccc1F,11,/,/,-11,0,/
CCOC(=O)C1=C(N)n2c(s/c(=C/c3ccco3)c2=O)=C(C(=O)OC)C1c1ccco1 (configuration not stated),-7,27,75,6,4,3
COc1ccc(C(=O)CSc2nnc(-c3ccc(S(=O)(=O)N4CCOCC4)cc3)o2)cc1,3,-6,470*[fluorescence artefact?],-4,-14,18
Cn1c(=O)[nH]c(=O)c2c1nc1n2CCN1Cc1ccccc1,-4,/,/,8,-12,/
CCOc1ccc(-c2nnn(CC(=O)Nc3cc(OC)ccc3OC)n2)cc1OCC,-2,-25,116,0,4,8
Cc1cccc(N2CCN(c3nc4ccccc4n4cnnc34)CC2)c1C,-1,54*,54,-2,1,29
COC(=O)c1ccc(CSc2nc(C)nc3sc(C)c(C)c23)o1,-4,55*,119,4,0,43
COCC(C)n1c(C)cc(C(=O)COC(=O)c2c(NC(C)=O)sc(C)c2C)c1C (configuration not stated),/,23,542*[fluorescence artefact?],/,/,31
O=c1[nH]c2cc3c(cc2cc1C(c1nnnn1C1CCCC1)N1CCCc2ccccc21)OCCO3 (configuration not stated),/,6,114,/,/,2
COc1cccc(C2CC(c3ccc(F)cc3)Nc3nc(N)nn32)c1 (configuration not stated),-6,9,308*,4,10,16
COCCSc1ccccc1C(=O)Nc1cc(C)on1,-1,-36,62,-4,1,96*[fluorescence artefact?]
CSc1nc2nccc(-c3ccc(-c4ccccc4)cc3)n2n1,-6,40,220*,2,4,13
CCOC(=O)N1CCC(Nc2c(N3CCN(c4cccc(C(F)(F)F)c4)CC3)c(=O)c2=O)CC1,-1,-5,99,1,5,63*[fluorescence artefact?]
SMILES,LYP act,ERa coact inh,ERa coact pot,LYP inh 2,FAK blocker,ERb coact inh
COc1cccc(C(=O)NC(C)C(c2cccs2)N2CCN(C)CC2)c1 (configuration not stated),-14,-32,115,12,-4,67*[fluorescence artefact?]
Cc1c(NC(=O)C(Sc2ccccc2)c2ccccc2)cccc1[N+](=O)[O-] (configuration not stated),12,/,/,-8,-3,/
N#Cc1ccc(Oc2ccc(/C=N/O)cn2)cc1,6,/,/,-1,-2,/
Cc1c(Cl)cccc1NC(=O)c1cc(C2CC2)on1,-10,-1,94,10,5,10
C=CCNc1sc(C(=O)c2ccc(C)cc2)c(N)c1C#N,-8,5,86,8,14,16
Cc1ccc(CNC(=O)c2cc3c(C)nc4ccccc4c3o2)cc1,1,57*[fluorescence artefact?],171,-1,-11,32
